# Calls of active or inactive are those of the source.
# System: not listed separately
# Test: change in splice reporter luminescence, either direction, cell-based, HEK293, spliceosome inhibition project, primary screen (AID 1101);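 further: HEK293 cells carrying a splicing-competent luciferase reporter gene; test concentration not given here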
# Details: HEK293 splicing luciferase reporter, 24 h, higher = more signal, called active from +8 up or from −8 down
row,SMILES,z-score
1,NC(=O)NCC#Cc1ccc2c(c1)[C@]1(C(=O)N2)[C@H](c2ccccc2OCCO)N2[C@H](c3ccccc3)[C@H](c3ccccc3)OC(=O)[C@H]2[C@@H]1C(=O)NC[C@H](O)c1ccccc1,-1.14 (inactive)
2,CN(C)C(=O)[C@]1(CCC(=O)OC(C)(C)C)N=C(c2ccc(OCCCO)cc2)O[C@@H]1c1ccccc1CN=[N+]=[N-],-0.561 (inactive)
3,Cc1ccccc1C(O)C1C=CC2C(=O)NC(=O)C2N1Nc1ccccn1 (stereo not drawn),1.55 (inactive)
4,COCCOC(=O)N1C(=O)[C@@]2(c3ccccc31)[C@H](C(=O)NC[C@H](O)c1ccccc1)[C@H]1C(=O)O[C@H](c3ccccc3)[C@H](c3ccccc3)N1[C@@H]2c1ccc(O)cc1,-0.118 (inactive)
5,CC1CC/C=C\[C@H]2OC34C=CCN(C(C)C)C(=O)[C@H]3N(CCO)C(=O)[C@@H]4C2C(=O)O1 (stereo partly drawn),0.459 (inactive)
6,CCOC(=O)C=Cc1cccc(C)c1O,-1.41 (inactive)
7,CCCCCCCCCCC(O)C1C=CC2C(=O)N(c3ccccc3)C(=O)C2N1Nc1ccc(C#N)cc1 (stereo not drawn),1.08 (inactive)
8,COCC(=C=CC[C@H](O)c1ccc(CO)o1)CCO,0.191 (inactive)

# Target: Fibroblast growth factor 10 (Homo sapiens) (UniProt O15520)
# Test: compounds binding fibroblast growth factor 10 – biochemical, small-molecule microarray, 635 nm fluorescence, primary screen (AID 1102)
# Details: FGF10 binding, fluorescence 635 nm, higher = more signal
# Fibroblast growth factor 10 (Homo sapiens), sequence (O15520 whole entry, looked up): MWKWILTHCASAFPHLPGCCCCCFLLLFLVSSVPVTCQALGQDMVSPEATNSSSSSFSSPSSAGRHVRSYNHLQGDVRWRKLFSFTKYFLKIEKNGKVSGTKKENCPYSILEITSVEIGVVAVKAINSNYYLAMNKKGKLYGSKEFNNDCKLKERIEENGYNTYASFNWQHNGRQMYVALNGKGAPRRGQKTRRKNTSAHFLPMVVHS
row,SMILES,composite z-score
1,CCCC1(C(=O)OC)C=C2C(=C(C)C(=O)C2C)CN1 (stereo not drawn),0.168
2,NCCCCCNC(=O)[C@@H]1C[C@@H]2C(=O)N[C@@H](CCCCN)C(=O)N2[C@@H]1c1ccc(O)cc1,1.41
3,CCCN1C(=O)[C@]2(Cc3ccccc31)N=C(c1ccc(OCCCO)cc1)O[C@@H]2c1ccccc1,0.592
4,CCN(CC)c1ccc(N2CC=CC34O[C@@H]5/C=C\CCCOC(=O)C5[C@H]3C(=O)N(C(C)CO)[C@@H]4C2=O)cc1 (stereo partly drawn),-0.184
5,NC(=O)[C@H]1[C@@H]2C(=O)O[C@@H](c3ccccc3)[C@@H](c3ccccc3)N2[C@@H](c2ccc(OCCO)cc2)[C@]12C(=O)Nc1ccc(C#CCCO)cc12,0.251
6,CC(C)C(CO)N1C(=O)[C@@H]2[C@H]3C(=O)OCC=C[C@H]3OC23C=CCN(c2ccc(Cl)cc2)C(=O)[C@@H]13 (stereo partly drawn),-0.739
7,C=CCNC(=O)[C@@H]1[C@H]2C(=O)O[C@H](c3ccccc3)[C@H](c3ccccc3)N2[C@H](c2ccccc2OCCO)[C@@]12C(=O)Nc1ccc(C#CCC(C(=O)OC)C(=O)OC)cc12,0.395
8,COc1ccc(C#Cc2ccc3c(c2)[C@]2(C(=O)N3)[C@H](C(=O)O)[C@H]3C(=O)O[C@H](c4ccccc4)[C@H](c4ccccc4)N3[C@@H]2c2ccc(O)cc2)cc1,-0.054
9,CCCC[C@@H](O)C1=C(COC)C[C@H]2C(=O)N(Cc3ccccc3)C(=O)[C@H]2[C@H]1CO,0.822
10,COC(=O)[C@@]1(Cc2ccc(F)cc2)[C@H]2c3cc(C(=O)N4CCCC4)n(Cc4ccc(C)c(F)c4F)c3C[C@H]2CN1C(=O)c1ccccc1,-0.291
11,C=CCNC(=O)[C@@H]1[C@H]2C(=O)O[C@H](c3ccccc3)[C@H](c3ccccc3)N2[C@H](c2ccc(O)cc2)[C@@]12C(=O)N(C(=O)OCCOC)c1ccc(C#CC3=CCCCC3)cc12,0.965
12,C#Cc1cc2ccccc2oc1=O,-0.347
13,COc1cc(NN2C(C(O)c3cc(OC)c(OC)c(OC)c3)C=CC3C(=O)N(C)C(=O)C32)cc(OC)c1OC (stereo not drawn),0.691
14,CO[C@H]1O[C@H](CO)[C@@H](OC(=O)Nc2ccccc2)[C@H](OC(=O)c2cc3ccccc3[nH]2)[C@H]1OC(=O)c1cc2ccccc2[nH]1,1.35
15,CCOC(=O)C[C@H]1[C@H](OC(=O)Cc2ccc3c(c2)OCO3)[C@@H](NC(=O)c2ccc3ccccc3n2)c2cc(OCCCO)ccc2N1C(=O)c1ccc2ccccc2n1,0.813
16,COc1ccc(C#Cc2ccc3c(c2)[C@]2(C(=O)N3)[C@H](c3ccc(OCCO)cc3)N3[C@H](c4ccccc4)[C@H](c4ccccc4)OC(=O)[C@H]3[C@@H]2C(=O)NC[C@H](O)c2ccccc2)cc1,0.882
17,NCCCCCNC(=O)[C@H]1C[C@H]2C(=O)N3CCC[C@H]3C(=O)N2[C@H]1c1cccc(OCCO)c1,0.68
18,CO[C@H]1O[C@H](CO)[C@@H](OC(=O)Nc2ccc(Br)cc2)[C@@H]2OC(=O)[C@@H](Cc3ccccc3)C/C=C/C[C@H](Cc3ccccc3)C(=O)O[C@@H]12,0.767

row,SMILES,composite z-score
1,CCOC(=O)[C@@H]1CCCCN1C(=O)C(=O)OC,0.549
2,O=C(Cc1ccccc1)[C@H]1C2C=CCCC(c3ccccc3)=C2CN1Cc1ccccc1 (stereo partly drawn),-0.0435
3,CCOC(=O)C[C@H]1[C@H](OC(=O)Cc2ccc3c(c2)OCO3)[C@@H](NC(=O)C2CCCCC2)c2cc(OCCCO)ccc2N1C(=O)c1ccccc1,0.27
4,C=C[C@H](C)[C@H](OC(=O)Nc1ccc(SC)cc1)c1ccc(OCCO)cc1,0.515
5,CCCCC(CC)C(O)C1C=CC2C(=O)N(c3ccccc3)C(=O)C2N1Nc1ccccc1F (stereo not drawn),0.944
6,Cc1ccc(C(C)CC(O)C2C=CC3C(=O)N(c4ccccc4)C(=O)C3N2Nc2ccccc2)o1 (stereo not drawn),0.981
7,CCOC(=O)C1=C[C@@H](C(C)(C)C)N(S(=O)(=O)c2ccc(C)cc2)[C@H]1c1cccc2ccccc12,0.242
8,CC(C)N1C(=O)C[C@@](C(=O)NC2CC2)(c2ccc([N+](=O)[O-])cc2)[C@H]1c1ccc(CO)cc1,-0.576
9,COC(=O)c1c(CC[C@@H](CO)NC(=O)N2CCC[C@H]2Cn2cc(C3(O)CCCCC3)nn2)oc(C(C)=O)c1C(=O)OC,0.955
10,NC(=O)NCC#Cc1ccc2c(c1)[C@]1(C(=O)N2)[C@H](c2ccccc2OCCO)N2[C@H](c3ccccc3)[C@H](c3ccccc3)OC(=O)[C@H]2[C@@H]1C(=O)NC[C@H](O)c1ccccc1,-0.491
11,CN(C)C(=O)[C@]1(CCC(=O)OC(C)(C)C)N=C(c2ccc(OCCCO)cc2)O[C@@H]1c1ccccc1CN=[N+]=[N-],0.518
12,Cc1ccccc1C(O)C1C=CC2C(=O)NC(=O)C2N1Nc1ccccn1 (stereo not drawn),-0.209
13,COCCOC(=O)N1C(=O)[C@@]2(c3ccccc31)[C@H](C(=O)NC[C@H](O)c1ccccc1)[C@H]1C(=O)O[C@H](c3ccccc3)[C@H](c3ccccc3)N1[C@@H]2c1ccc(O)cc1,1.42
14,CC1CC/C=C\[C@H]2OC34C=CCN(C(C)C)C(=O)[C@H]3N(CCO)C(=O)[C@@H]4C2C(=O)O1 (stereo partly drawn),-0.309
15,CCOC(=O)C=Cc1cccc(C)c1O,-0.119
16,CCCCCCCCCCC(O)C1C=CC2C(=O)N(c3ccccc3)C(=O)C2N1Nc1ccc(C#N)cc1 (stereo not drawn),1.06
17,COCC(=C=CC[C@H](O)c1ccc(CO)o1)CCO,1.52
